According to PubChem BioAssay (EPA / NIEHS):
Where “and” joins values, the source holds several entries; their conditions need not be identical. Equal values may be shown once. Records with an inconclusive call do not appear. A structure can be active in one record and inactive in another. Calls of active or inactive are those of the source. Rule for the calls, unless noted: active = hit-call score of the fitted dose curve at least 0.9, where 1 is the maximum; inactive = score below 0.9.

Key:
[1] = TOX21_p53_BLA_p2_viability: Viability Assessment in the Tox21 HCT-116 p53 Agonism Beta-lactamase Assay, Phase 2 (AID 2283591; active = hit-call score of the fitted dose curve at least 0.9, where 1 is the maximum;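 note: compound exposure lasted 16 h at 37 °C; actives lower the ATP signal meaning cytotoxicity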)
Summary of the method: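 HCT116 p53-bla cells, 4000/well, dosed after 5 h plating (217-fold dilution of DMSO stocks) and incubated 16 h at 37C. Viability taken as cellular ATP by CellTiter-Glo luminescence after 30 min RT; signal loss marks cytotoxicity.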

[2] = biological target: Cellular tumor antigen p53 (Homo sapiens) (UniProt P04637); assay: TOX21_p53_BLA_p2_ratio: Tox21 HCT-116 p53 Agonism Beta-lactamase Assay, Ratio, Phase 2 (AID 2283592; active = hit-call score of the fitted dose curve at least 0.9, where 1 is the maximum)
Summary of the method: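 Human colon HCT116 cells with an inducible p53 beta-lactamase reporter are exposed to test chemicals for 16 h at 37C. Reporter induction is read as the 460/530 nm emission ratio after CCF4-AM loading, normalized to DMSO.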

[3] = TOX21_p53_BLA_p3_viability: Viability Assessment in the Tox21 HCT-116 p53 Agonism Beta-lactamase Assay, Phase 3 (AID 2283593; active = hit-call score of the fitted dose curve at least 0.9, where 1 is the maximum;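 note: cells exposed to compound for 16 h before reading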)
Summary of the method: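 HCT116 cells, 4000/well, dosed 5 h after plating by pin transfer (217-fold dilution from DMSO stock) and incubated 16 h at 37C, 5% CO2. Viability read as ATP luminescence with CellTiter-Glo after 30 min at room temperature.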

[4] = biological target: Cellular tumor antigen p53 (Homo sapiens) (UniProt P04637); assay: TOX21_p53_BLA_p3_ratio: Tox21 HCT-116 p53 Agonism Beta-lactamase Assay, Ratio, Phase 3 (AID 2283596; active = hit-call score of the fitted dose curve at least 0.9, where 1 is the maximum)
Summary of the method: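 HCT116 p53-bla cells (4000/well) given compound in DMSO (217-fold dilution) after 5 h, incubated 16 h at 37C. CCF4-AM substrate 2 h at room temperature; 460/530 nm emission ratio, gain fitted against DMSO.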

[5] = biological target: Cellular tumor antigen p53 (Homo sapiens) (UniProt P04637); assay: TOX21_p53_BLA_p5_ratio: Tox21 HCT-116 p53 Agonism Beta-lactamase Assay, Ratio, Phase 5 (AID 2283599; active = hit-call score of the fitted dose curve at least 0.9, where 1 is the maximum)
Summary of the method: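 HCT-116 p53-bla cells (4000/well) plated 5 h, dosed with compound (217-fold DMSO dilution) for 16 h at 37 C; CCF4-AM substrate 2 h at room temperature. Activity is the 460/530 nm emission ratio (405 nm excitation), fitted in gain-of-signal direction versus DMSO.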

[6] = TOX21_p53_BLA_p5_viability: Viability Assessment in the Tox21 HCT-116 p53 Agonism Beta-lactamase Assay, Phase 5 (AID 2283600; active = hit-call score of the fitted dose curve at least 0.9, where 1 is the maximum)
Summary of the method: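 Seeded cells (4000/well) settle 5 h before compound addition. Plates then incubate 16 h at 37C, receive FRET substrate for 2 h, and finally CellTiter-Glo, with luminescence measured after a 30 min room-temperature incubation.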

[7] = CCTE_Shafer_MEA_dev_firing_rate_mean: CCTE's Neural Network Formation Assay for Mean Firing Rate, Shafer Lab (AID 2284031)
Summary of the method: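 Rat primary cortical neurons were seeded on multielectrode arrays and treated from plating through day 12, with redosing at each feed. Spontaneous spiking was recorded four times; mean firing rate AUC was fitted downward against DMSO.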

[8] = CCTE_Shafer_MEA_dev_active_electrodes_number: CCTE's Neural Network Formation Assay for Number of Active Electrodes, Shafer Lab (AID 2284040; active = hit-call score of the fitted dose curve at least 0.9, where 1 is the maximum;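 note: potency for loss of active electrodes versus DMSO so lower counts are hits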)
Summary of the method: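 Primary rat cortical neurons on 16-electrode MEA wells, exposed from day 0 through day 12 with compound renewed at DIV 5 and 9 feeds. Active electrodes (mean firing ≥5 spikes/min) counted at DIV 5, 7, 9, 12; trapezoidal AUC across days, loss-of-signal versus DMSO.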

[9] = CCTE_Shafer_MEA_dev_burst_rate: CCTE's Neural Network Formation Assay for Burst Rate, Shafer Lab (AID 2284042)
Summary of the method: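 Primary rat cortical neurons on PEI-coated 48-well MEA plates (laminin added with cells at plating) (16 electrodes/well), exposed from plating to day 12, dosing renewed at DIV 5 and 9. Burst rate averaged over active electrodes, recorded DIV 5, 7, 9, 12, summarized as AUC; loss versus DMSO.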

[10] = CCTE_Shafer_MEA_dev_bursting_electrodes_number: CCTE's Neural Network Formation Assay for Number of Bursting Electrodes, Shafer Lab (AID 2284043; active = hit-call score of the fitted dose curve at least 0.9, where 1 is the maximum;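 note: potency is for loss of bursting electrodes relative to DMSO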)
Summary of the method: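 Primary rat cortical neurons plated on 16-electrode MEA wells, exposed from day 0 with compound renewed at DIV 5 and 9. Electrodes bursting ≥1 burst per 2 min counted on days 5, 7, 9 and 12; trapezoidal AUC across days, fitted for loss versus DMSO.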

[11] = CCTE_Shafer_MEA_dev_burst_duration_mean: CCTE's Neural Network Formation Assay for Mean Burst Duration, Shafer Lab (AID 2284045)
Summary of the method: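 Primary rat cortical neurons on 48-well 16-electrode MEA plates, exposed from day 0 with renewal at DIV 5 and 9; spontaneous activity recorded on days 5, 7, 9, 12. Well-mean burst duration across bursting electrodes, collapsed as trapezoidal AUC; DMSO baseline.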

[12] = CCTE_Shafer_MEA_dev_inter_network_spike_interval_mean: CCTE's Neural Network Formation Assay for Mean Inter-network Spike Interval, Shafer Lab (AID 2284047)
Summary of the method: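 Primary rat cortical neurons on 16-electrode MEA wells, exposed from plating day 0 through DIV 12, compound renewed at DIV 5 and 9 media changes. Mean interval between network-spike peaks recorded DIV 5, 7, 9, 12; collapsed as trapezoidal AUC, fitted downward versus DMSO.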

[13] = CCTE_Shafer_MEA_dev_network_spike_number: CCTE's Neural Network Formation Assay for Number of Network Spikes, Shafer Lab (AID 2284048)
Summary of the method: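 Primary rat cortical neurons on PEI/laminin 48-well MEA plates, dosed from plating day 0 for 12 days, renewed at DIV 5 and 9. Network spike counts recorded DIV 5, 7, 9, 12, collapsed as trapezoidal AUC; DMSO baseline.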

[14] = CCTE_Shafer_MEA_dev_network_spike_peak: CCTE's Neural Network Formation Assay for Mean Number of Electrodes in Network Spike, Shafer Lab (AID 2284049);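 note: fitted for loss of signal meaning fewer electrodes in network spikes than DMSO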
Summary of the method: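 Network-spike peak electrode count from recordings on days 5, 7, 9 and 12 was combined as trapezoidal area under the curve. Rat cortical cultures were treated continuously from plating, with compound renewed at each feed (DIV 5, 9); fits versus DMSO.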

[15] = CCTE_Shafer_MEA_dev_spike_duration_mean: CCTE's Neural Network Formation Assay for Mean Spike Duration, Shafer Lab (AID 2284051);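 note: mean network spike duration pooled as area under curve over DIV 5 to 12 recordings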;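 for AC50: potency for a decrease in mean network spike duration versus DMSO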
Summary of the method: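 Primary rat cortical neurons on 16-electrode MEA wells (PEI-coated, laminin in plating drop), exposed from plating through DIV 12 with compound renewed at DIV 5 and 9. Mean network-spike duration recorded DIV 5, 7, 9, 12; trapezoidal AUC across days, DMSO baseline.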

[16] = CCTE_Shafer_MEA_dev_network_spike_duration_std: CCTE's Neural Network Formation Assay for Standard Deviation of Network Spike Duration, Shafer Lab (AID 2284052);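 note: area under curve of spike duration SD across recording days 5 to 12; hits are decreases in network spike duration SD versus DMSO vehicle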
Summary of the method: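 Primary rat cortical neurons on PEI-coated 16-electrode MEA wells, exposed from plating day 0 through day 12 with compound renewed at DIV 5 and 9. Network spike duration SD recorded on days 5, 7, 9, 12, collapsed as trapezoidal AUC; loss-of-signal fit versus DMSO.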

[17] = CCTE_Shafer_MEA_dev_per_network_spike_spike_number_mean: CCTE's Neural Network Formation Assay for Mean Number of Spikes in a Network Spike, Shafer Lab (AID 2284053);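 note: fitted as decrease in spikes per network spike relative to DMSO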
Summary of the method: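 Primary rat cortical neurons on 48-well, 16-electrode MEA plates were exposed from plating to DIV 12, with dosing renewed on DIV 5 and 9. Spikes per network spike (0.05 s peak window) were recorded on DIV 5, 7, 9 and 12 and collapsed as trapezoidal AUC versus DMSO.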

[18] = CCTE_Shafer_MEA_dev_per_network_spike_spike_percent: CCTE's Neural Network Formation Assay for Percent of Spikes in a Network Spike, Shafer Lab (AID 2284054)
Summary of the method: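 Rat primary cortical neurons were grown on 48-well MEA plates (16 electrodes/well), exposed from plating day 0 through day 12, with treatment renewed on DIV 5 and 9. Percent of spikes within 0.05 s network-spike peaks was measured, summarised as AUC across days 5, 7, 9, 12.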

[19] = UKN5_HCS_SBAD2_cell_viability: Viability Assessment in the University of Konstanz (UKN) Leist Lab Neurite Outgrowth Assay in human iPSC-derived immature Dorsal Root Ganglia Neurons (UKN5) (AID 2284056)
Summary of the method: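 iPSC-derived immature peripheral neurons (SBAD2) seeded on Matrigel with CHIR99021, SU5402 and DAPT, dosed 1 h later for 24 h. Viability from Hoechst H-33342 and calcein-AM live staining, high-content imaging; bidirectional fit versus DMSO.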

[20] = CCTE_Shafer_MEA_dev_LDH: CCTE's Lactate Dehydrogenase Assay for Cytotoxicity in the Neural Network Formation Assay, Shafer Lab (AID 2284068; active = hit-call score of the fitted dose curve at least 0.9, where 1 is the maximum;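 note: exposure for twelve days from plating with re-dosing on DIV 5 and 9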)
Summary of the method: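 Primary rat cortical neurons were plated on PEI/laminin MEA plates and exposed from day 0 for twelve days, with compound renewed at DIV 5 and 9. Cytotoxicity was determined by spectrophotometric LDH assay relative to DMSO.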

[21] = UKN5_HCS_SBAD2_neurite_outgrowth: University of Konstanz (UKN) Leist Lab Neurite Outgrowth Assay in human iPSC-derived immature Dorsal Root Ganglia Neurons (UKN5) (AID 2284070); details: actives raise or lower the signal
Summary of the method: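 Read-out: calcein-AM-stained neurite area by high-content imaging, Hoechst H-33342 for viability, after 24 h exposure of iPSC-derived immature dorsal root ganglia neurons. Activity fitted in both directions relative to DMSO baseline.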

[22] = CCTE_Shafer_MEA_dev_AB: CCTE's Alamar Blue Assay for Cytotoxicity in the Neural Network Formation Assay, Shafer Lab (AID 2284083; active = hit-call score of the fitted dose curve at least 0.9, where 1 is the maximum;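 note: twelve days of exposure from plating with re-dosing on DIV 5 and 9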)
Summary of the method: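 Primary rat cortical neurons on PEI-coated 48-well MEA plates, 1.5 x 10^5 cells/well in laminin drop; compound exposure from day 0 of plating for twelve days, renewed at medium changes on DIV 5 and 9. Viability read as resazurin reduction by fluorescence, relative to DMSO.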

[23] = CCTE_Shafer_MEA_dev_mutual_information_norm: CCTE's Neural Network Formation Assay for Mutual Information Normalization, Shafer Lab (AID 2284091);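 note: mutual information between electrodes summarised as area under curve across four recording days; potency is for a decrease in mutual information relative to DMSO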
Summary of the method: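 Primary rat cortical neurons on PEI-coated 48-well MEA plates, 1.5 x 10^5 cells/well, exposed from day 0 through day 12 with re-dosing at DIV 5 and 9. Mutual information between electrodes recorded days 5, 7, 9, 12; trapezoidal AUC, loss-of-signal fit versus DMSO.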

[24] = CCTE_Shafer_MEA_dev_correlation_coefficient_mean: CCTE's Neural Network Formation Assay for Mean Correlation Coefficient, Shafer Lab (AID 2284093);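 note: well mean pairwise spike train correlation integrated as AUC over recording days 5 to 12; potency fitted for loss of correlation relative to DMSO vehicle wells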
Summary of the method: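 Spontaneous activity recorded on days 5, 7, 9 and 12 post-plating; pairwise spike correlations are averaged across active electrodes and collapsed to an area-under-curve. Rat cortical cultures are dosed from plating through 12 days, with compound renewed at media changes.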

[25] = UKN2_HCS_IMR90_neural_migration: University of Konstanz (UKN) Leist Lab Neural Crest Cell Migration Assay in human induced IMR90 Pluripotent Stem Cells (UKN2) (AID 2284204); details: actives raise or lower the signal
Summary of the method: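 iPSC-derived IMR90 neural crest cells seeded around stoppers on PLO/laminin/fibronectin; migration started in N2-S medium with EGF/FGF, compounds added after 24 h for 24 h. Migration into cell-free area imaged after calcein-AM/Hoechst staining; bidirectional fit versus DMSO.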

Chain of Cellular tumor antigen p53 (Homo sapiens) (P04637 whole entry, looked up): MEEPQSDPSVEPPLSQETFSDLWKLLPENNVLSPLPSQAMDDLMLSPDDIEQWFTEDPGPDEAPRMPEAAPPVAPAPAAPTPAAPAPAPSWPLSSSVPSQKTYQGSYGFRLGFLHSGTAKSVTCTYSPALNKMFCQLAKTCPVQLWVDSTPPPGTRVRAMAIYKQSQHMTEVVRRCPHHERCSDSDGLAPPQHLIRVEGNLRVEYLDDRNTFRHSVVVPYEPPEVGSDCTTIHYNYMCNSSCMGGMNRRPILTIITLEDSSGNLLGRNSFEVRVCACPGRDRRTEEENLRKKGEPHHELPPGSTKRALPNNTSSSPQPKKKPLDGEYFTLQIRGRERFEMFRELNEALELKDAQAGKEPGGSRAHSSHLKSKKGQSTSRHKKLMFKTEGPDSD

In the case of Brc1ccc(Oc2ccc(Br)cc2Br)c(Br)c1, the outcome [1] is reported as “inactive”, the outcome [2] is reported as “inactive” and the outcome [3] is reported as “inactive”. For the same compound, the outcome [4] was “inactive”, the outcome [5] was “inactive” and the outcome [6] was “inactive”. For the same compound, the outcome [7] was “inactive”, the AC50 [8] was 19.8 nM (active) and 10 µM (active) and the outcome [9] was “inactive”. The AC50 [10] was 22.5 nM (active) and 8.36 µM (active), the outcome [11] was “inactive” and the outcome [12] was “inactive”. For the same compound, the outcome [13] was “inactive”, the AC50 [14] was 13.2 nM (active) and 10 µM (active) and the AC50 [15] was 15 µM (active). The outcome [15] was “inactive”, the outcome [16] was “inactive” and the AC50 [17] was 25.4 nM (active) and 4 µM (active). The AC50 [18] was 15.1 µM (active), the outcome [18] was “inactive” and the outcome [19] was “inactive”. The AC50 [20] was 12.3 µM (active), the outcome [20] was “inactive” and the outcome [21] was “inactive”. The AC50 [22] was 8.31 µM (active), the outcome [22] was “inactive” and the AC50 [23] was 13.4 nM (active) and 1.98 µM (active). For the same compound, the AC50 [24] was 92.3 nM (active) and 4.26 µM (active) and the outcome [25] was “inactive”.
